Reference: paper PMC4336329 (PLoS ONE, 2015)
Out of some 310,000 compounds screened, about 2,200 (0.71%) showed an effect of 50% or more. The effect is printed as a negative number. This is one part of a sample in which strong results are shown more often than they occur.

Molecular target: human ether-à-go-go-related gene (hERG) potassium channel (human, UniProt Q12809)
Experiment: primary screen, population patch clamp on CHO cells stably expressing hERG; higher = less effect of the substance

human ether-à-go-go-related gene (hERG) potassium channel, sequence (Q12809 whole entry, looked up): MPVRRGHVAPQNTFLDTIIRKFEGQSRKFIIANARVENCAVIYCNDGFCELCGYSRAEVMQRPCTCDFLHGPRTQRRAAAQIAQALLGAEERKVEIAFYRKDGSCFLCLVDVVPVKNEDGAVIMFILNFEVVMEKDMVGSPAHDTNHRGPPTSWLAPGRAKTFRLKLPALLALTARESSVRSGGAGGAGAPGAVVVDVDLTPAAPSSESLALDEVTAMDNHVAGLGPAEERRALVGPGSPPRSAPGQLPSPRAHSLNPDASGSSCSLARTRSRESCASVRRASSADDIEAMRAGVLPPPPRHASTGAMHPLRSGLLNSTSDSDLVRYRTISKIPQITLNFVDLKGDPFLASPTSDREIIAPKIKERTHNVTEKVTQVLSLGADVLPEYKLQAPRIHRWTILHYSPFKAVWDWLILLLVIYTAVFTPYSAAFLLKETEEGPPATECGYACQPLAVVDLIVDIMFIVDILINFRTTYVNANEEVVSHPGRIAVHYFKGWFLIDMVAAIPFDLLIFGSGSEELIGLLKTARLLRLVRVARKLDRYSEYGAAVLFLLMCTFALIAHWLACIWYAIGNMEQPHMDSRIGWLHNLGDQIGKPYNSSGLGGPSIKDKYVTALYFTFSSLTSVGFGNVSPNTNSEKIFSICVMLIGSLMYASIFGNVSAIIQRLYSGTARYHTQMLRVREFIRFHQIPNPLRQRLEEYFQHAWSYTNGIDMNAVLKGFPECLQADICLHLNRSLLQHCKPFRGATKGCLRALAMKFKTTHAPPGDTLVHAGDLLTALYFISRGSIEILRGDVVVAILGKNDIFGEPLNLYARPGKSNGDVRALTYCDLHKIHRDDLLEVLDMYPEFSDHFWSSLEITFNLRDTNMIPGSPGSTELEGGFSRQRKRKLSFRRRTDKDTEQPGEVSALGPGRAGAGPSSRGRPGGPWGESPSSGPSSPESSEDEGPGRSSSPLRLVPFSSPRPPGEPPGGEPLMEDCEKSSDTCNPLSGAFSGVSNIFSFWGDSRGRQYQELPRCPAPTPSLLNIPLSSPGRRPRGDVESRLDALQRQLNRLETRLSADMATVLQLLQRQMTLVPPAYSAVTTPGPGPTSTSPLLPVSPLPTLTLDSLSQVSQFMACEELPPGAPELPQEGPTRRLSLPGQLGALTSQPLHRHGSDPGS

| SMILES | hERG current change (%, negative = inhibition) at 1uM [%] |
| --- | --- |
| O=C(COC(=O)CC(c1ccccc1)c1ccccc1)Nc1ccc(F)c(F)c1 | 1.93 |
| CCOc1ccc(C(=O)N2CCN(C(=O)c3ccco3)CC2)cc1OCC | 10.8 |
| CCOc1cc(/C=N/NC(=O)c2cccnc2)cc(Br)c1OCC(N)=O | -69.4 |
| N#Cc1cc2c(nc1SCC(=O)NCc1ccc3c(c1)OCO3)CCCCC2 | 1.91 |
| O=C1CC(=C2c3ccccc3-c3ccccc32)C(=O)N1CCN1CCN(c2cccc(Cl)c2)CC1 | 7.4 |
| Cc1ccc(Cl)cc1NC(=O)C1CCCN(S(C)(=O)=O)C1 (centres unmarked) | 7.81 |
| CCCCCCn1c(SCC(C)C)nc2c1c(=O)[nH]c(=O)n2C | 10.1 |
| Cc1nnc(SCC(=O)Nc2sc3c(c2C(N)=O)CCC(C)C3)[nH]c1=O (centres unmarked) | 10.6 |
| Cc1ccc(S(=O)(=O)c2cc3c(=O)n4ccccc4nc3n(C3CCCC3)c2=N)cc1 | 3.8 |
| COCCNCCOc1ccc(C(C)(C)c2ccccc2)cc1.O=C(O)C(=O)O | -2.39 |
| O=C(CSc1nnc(-c2ccc(Cl)cc2)n1Cc1ccco1)NCc1ccc2c(c1)OCO2 | -51.6 |
| CCN1C(=C(C#N)C#N)C=Cc2ccccc21 | 15.9 |
| O=C(O)C(=O)O.c1ccc(-c2ccccc2OCCCN2CCCC2)cc1 | -49.4 |
| O=C(CCCC(=O)NCC1CCCO1)NCC1CCCO1 (centres unmarked) | 3.68 |
| O=C(O)CCCN1C(=O)NC2NC(=O)NC21 (centres unmarked) | 10.2 |
| COc1cc(OC)cc(C(=O)N2CCN(C(=O)COc3ccc4ccccc4c3)CC2)c1 | -4.51 |
| COc1ccc(NC(=S)N(CCCN2CCC(C)CC2)Cc2cccs2)cc1 | -47.5 |
| COCC1CCCN(C(=O)c2ccc3oc(C(C)C)nc3c2)C1 (centres unmarked) | 9.33 |
| O=C1c2ccccc2C(=O)C1c1ccnc2ccccc12 | 11.7 |
| O=[N+]([O-])c1ccc(CN2CCN(Cc3c[nH]c4ccccc34)CC2)cc1 | -73.7 |
| CCO.CN1CC=C2C(C#N)=C(N)C(C#N)(C#N)[C@H](c3ccoc3)[C@H]2C1 | 6.1 |
| O=C(NC(=S)Nc1ccccc1Br)c1ccc2c(c1)OCO2 | -67.9 |
| CCCCCCNC(=O)c1cc(-c2ccco2)nc2ccccc12 | 7.12 |

| SMILES | hERG current change (%, negative = inhibition) at 1uM [%] |
| --- | --- |
| O=C(COc1ccc([N+](=O)[O-])cc1)Nc1ccc(S(=O)(=O)N2CCOCC2)cc1 | -55.1 |
| CC1(c2nnc(-c3ccncc3)o2)CC(c2cccc(Cl)c2)=NO1 (centres unmarked) | 13.4 |
| Cc1cc2c(cc1S(=O)(=O)NC1CCCCC1C)OCC(=O)N2 (centres unmarked) | 5.01 |
| O=C(Nc1ccnn1C1CCN(Cc2ccc(OC(F)F)cc2)CC1)C1CCCC1 | -81.5 |
| O=C(O)c1ccc(S(=O)(=O)NCc2ccc3c(c2)OCO3)cc1 | 11.3 |
| Cc1nc2ncnn2c(C)c1CCC(=O)N1CCc2ccccc21 | -66.3 |
| CSc1cccc(NC(=S)NCCCN2CCN(c3ccc(F)cc3)CC2)c1 | -3.39 |
| CN(/N=C/c1ccc(Cl)cc1)c1ncc(Cl)cc1C(F)(F)F | 14.6 |
| Cc1ccccc1CN1CCC(n2nccc2NC(=O)CCCc2ccccc2)CC1 | 7.05 |
| COc1ccc(-c2nsc(SCC(=O)Nc3cc(C)on3)n2)cc1 | 11.9 |
| CN1CCN(CCC(=O)Nc2cccc(F)c2)CC1 | 13 |
| Cc1ccc(C(=O)Oc2coc(CSc3nnc(NC(=O)c4cccs4)s3)cc2=O)cc1 | 13.4 |
| CCOc1ccccc1NC(=O)C(NCCN(C)C)c1ccccc1.O=C(O)C(=O)O (centres unmarked) | -49.1 |
| Cn1cccc1/C=N/N1CCN(c2ccccc2)CC1 | 18.1 |
| COc1ccc(/C=C/c2cc(-c3ccc(C)cc3)o[n+]2C)cc1.F[B-](F)(F)F | -76.5 |
| COc1ccc(OCC(=O)N2CCC3(CC2)CC(=O)c2ccccc2O3)cc1 | -70.2 |
| CCN1CCN(c2ccc(S(=O)(=O)N3CCCCC3)cc2NC(=O)/C=C/c2ccc([N+](=O)[O-])cc2)CC1 | 6.53 |
| CCOC(=O)N1CCC(N2CCN(c3cc(C)ccc3C)CC2)CC1 | -32.2 |
| Cc1ccc(CNC(=O)C2CCCC2)cc1 | 10.4 |
| CCOc1cccc(CN2CCN(CCc3ccccc3)C(CCO)C2)c1O (centres unmarked) | -20.1 |
| Cc1ccccc1CN(C)CC(=O)Nc1ccccc1-c1ccccc1 | -9.53 |
| CCN1/C(=C/c2ccc3ccccc3[n+]2CCCS(=O)(=O)[O-])C=Cc2cc(C)ccc21 | 13 |
| CCC1CCCN1Cn1cnc2c([nH]c3ccc(C)cc32)c1=O (centres unmarked) | -54.9 |

| SMILES | hERG current change (%, negative = inhibition) at 1uM [%] |
| --- | --- |
| Br.CC(C)(C)C(=O)CN1C2=NCCCN2c2ccccc21 | -46.9 |
| COC(=O)c1cc(S(=O)(=O)NCC2CCN(Cc3cccc(Cl)c3)CC2)c[nH]1 | 5.82 |
| CNC(=O)NC(=O)C(C)N1CCN(C/C=C/c2ccccc2)CC1 (centres unmarked) | -32.1 |
| Cc1ccc(NC(=O)COc2ccc(S(=O)(=O)N3CCOCC3)cc2)cc1 | 13.6 |
| C[N+](C)(C)CCCCCCCCCC[N+](C)(C)C.[Br-] | 7.97 |
| OCC1(CCc2ccccc2)CCN(Cc2cccn2-c2cccnc2)CC1 | -23.3 |
| Cc1ccc([N+](=O)[O-])cc1N/C=C1\CCCCC1=O | 16.5 |
| O=C(c1ccco1)N1CCN(Cc2ccc(Cl)cc2)CC1 | 7.26 |
| Cc1cc(C(=O)N(C)CC2CCCN(CCc3ccc(F)cc3)C2)c(C)o1 (centres unmarked) | -71.6 |
| CCOC(=O)C1CCN(C(=O)CCS(=O)(=O)c2ccc3c(c2)n(C)c(=O)c(=O)n3C)CC1 | 10.2 |
| CCCn1c(SCC(=O)N2CCN(C(=O)c3ccco3)CC2)nc2ccccc2c1=O | -84.8 |
| CCN(c1ccccc1)c1nc(=O)c2cccnc2s1 | 5.88 |
| COCCCn1c(=N)c(C(=O)NCC2CCCO2)cc2c(=O)n3ccccc3nc21 (centres unmarked) | -44.3 |
| Cc1nc2scc(C)n2c(=O)c1S(=O)(=O)Nc1ccc(N2CCOCC2)cc1 | 5.65 |
| Cc1ccc(CSc2nnc3ccc(-c4ccncc4)nn23)cc1 | -3.17 |
| O=C(CN1CCN(c2ccc(F)cc2)CC1)Nc1ccc(-n2cnnn2)cc1 | 8.42 |
| Cn1c(CCN2CCN(c3ccccn3)CC2)nc2cc(NC(=O)COc3ccc(Cl)cc3)ccc21 | 0.879 |
| O=C(CN1CCN(C(=O)c2ccco2)CC1)Nc1cc(Cl)ccc1Cl | -8.91 |
| CCCCNC(=S)Nc1ccc2nc3n(c(=O)c2c1)CCCCC3 | -24.7 |
| O=C1C2CCCCN2C(=O)N1CCCCN1CCN(c2ccc(F)cc2)CC1 (centres unmarked) | -7.05 |
| Cc1ccc(N2CC(C(=O)N3CCc4ccccc4C3)CC2=O)cc1 (centres unmarked) | -17.7 |
| CC(C)NC(=O)NS(=O)(=O)c1cnccc1NC1CC2CCC1C2 (centres unmarked) | 9.06 |
| COc1ccc(OCC(O)Cn2c(=N)n(CCN3CCOCC3)c3ccccc32)cc1.Cl (centres unmarked) | -10.5 |

| SMILES | hERG current change (%, negative = inhibition) at 1uM [%] |
| --- | --- |
| CCN(CC1CCCN(CCc2cccc(F)c2)C1)C(=O)c1cc(C)oc1C (centres unmarked) | -2.34 |
| CCOC(=O)c1[nH]c(C)c(C(=O)N2CCN(c3ccccc3)CC2)c1C | -3.94 |
| COc1ccc(/C=C(\NC(=O)c2ccc(C)cc2)C(=O)NCCN2CCOCC2)cc1 | -33.3 |
| OC(COCc1ccc(Cl)cc1)CN1CCN(CC(O)COCc2ccc(Cl)cc2)CC1 (centres unmarked) | -67.5 |
| Clc1ccc2nc(C3CCN(Cc4nnnn4C4CCCCC4)CC3)[nH]c2c1 | -16.2 |
| CN1/C(=C\C=Nc2ccccc2)C(C)(C)c2ccccc21 | -65 |
| COc1ccc(C(=O)NC2CC2)cc1OC1CCN(Cc2ccc(Cl)cc2)CC1 | -86.8 |
| Cc1cc(C)nc(/N=C(\N)Nc2ccc(SC(F)F)cc2)n1 | -52.9 |
| CC(C)[C@H](NC(=O)N1CC(=O)Nc2ccccc21)C(=O)Nc1nccs1 | 24.4 |
| CCN(CC)CCSc1nnc2c3ccccc3n(CCc3ccccc3)c2n1 | -18.1 |
| Cn1cnc([N+](=O)[O-])c1Cl | 11 |
| CC1CN(C(=O)CCC(=O)NCCCN2CCC(Cc3ccccc3)CC2)c2cc(Cl)ccc2O1 (centres unmarked) | -62.2 |
| CC(=O)N1N=C(c2ccc(Br)cc2)CC1c1cn(C)c2ccccc12 (centres unmarked) | 9.41 |
| CCN1CCN(c2ccc(S(=O)(=O)N3CCCCC3)cc2NC(=O)c2ccc([N+](=O)[O-])s2)CC1 | -13.8 |
| OC(COc1cccc2ccccc12)CN1CCN(c2ccc(Cl)cc2)CC1 (centres unmarked) | -1.91 |
| O=C(CSc1nnnn1-c1ccc2c(c1)OCCO2)OC1CCCCC1 | 6.23 |
| COc1ccc(/C=C2/C(=O)NC(=O)N(c3ccc(C)c(C)c3)C2=O)cc1CN1C(=O)c2ccccc2C1=O | -3.04 |
| CC1CCN(CCCNC(=O)C2CCC(CNS(=O)(=O)c3ccccc3)CC2)CC1 (centres unmarked) | 16.3 |
| Cc1ccc(C(=O)Oc2cc(C)n(C)c(=O)c2)cc1 | 5.86 |
| COc1ccc(CCN(C)Cc2ccc(F)cc2F)cc1OC | -2.08 |
| O=C(Nc1ccnn1C1CCN(Cc2ccccc2)CC1)c1ccccc1Cl | -53.1 |
| O=C(COc1ccccc1Cl)NC(=S)Nc1ccc(CN2CCOCC2)cc1 | 15.7 |
| COc1ccc(C[C@H]2CN3C(=NC[C@@H]3C(C)C)N2CCNC(=O)c2ccc(C)c(Br)c2)cc1 | -66.8 |
